{"source": "paper PMC10726135", "about": "“HNF4α isoforms regulate the circadian balance between carbohydrate and lipid metabolism in the liver”", "note": "The full ranking holds about 18,000 sequences; the median of “log2 normalized intensity” is about 0.39, and the highest 2% start at about 6.6. This excerpt belongs to a sample that is enriched for the highest values.", "data": [{"target": "T1, HNF4alpha2 (COS-7 nuclear extract) (Homo sapiens, UniProt P41235 1-474)", "T1 sequence": "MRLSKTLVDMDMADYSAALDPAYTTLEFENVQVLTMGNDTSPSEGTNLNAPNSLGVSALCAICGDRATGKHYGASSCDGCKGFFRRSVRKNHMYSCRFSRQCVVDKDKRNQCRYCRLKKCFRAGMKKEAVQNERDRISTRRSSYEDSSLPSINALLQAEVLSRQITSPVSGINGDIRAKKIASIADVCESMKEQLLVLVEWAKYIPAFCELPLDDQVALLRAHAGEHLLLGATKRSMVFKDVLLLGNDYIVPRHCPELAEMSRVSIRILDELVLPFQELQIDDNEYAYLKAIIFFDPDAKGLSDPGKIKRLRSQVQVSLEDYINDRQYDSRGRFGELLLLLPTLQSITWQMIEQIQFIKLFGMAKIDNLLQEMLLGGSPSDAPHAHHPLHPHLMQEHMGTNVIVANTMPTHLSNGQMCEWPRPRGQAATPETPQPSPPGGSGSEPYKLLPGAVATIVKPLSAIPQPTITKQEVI", "assay": "protein-binding microarray; COS-7 nuclear extract on double-stranded Agilent 4x180k PBM; binding buffer, salt, pH and temperature not given in the material; high values mean tight binding", "settings": "chain copies: 2; label: 3' end of strand 1 on the slide; dsDNA, one strand shown", "summary_of_the_method": "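Nuclear extracts came from COS-7 cells transiently transfected by CaPO4 with a human HNF4α isoform expression vector. They were applied to a custom Agilent SurePrint G3 4x180k array of ~60-nt oligonucleotides, made double-stranded, with ~44,000 test sequences spotted in quadruplicate. Bound HNF4α was imaged at 2-µm resolution on an Agilent G2565CA scanner. Binding signal was taken as background-corrected, normalized gProcessedSignal from Agilent software.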", "units": {"binding signal": "log2 normalized intensity"}, "values": [{"sequence": "ACGACCTTTGGACTTGAATTATCCTTATGGGCCTAGGGAGATTAGAGTATCGGTCGA", "binding signal": 6.27}, {"sequence": "TTAAATCCTATCCTAGGGTTAAAGTCTACAGCCTAGGGAGATTAGAGTATCGGTCGA", "binding signal": 4.31}, {"sequence": "ATCTACCCTTGACAATTCCTATTCATTCCCGCCTAGGGAGATTAGAGTATCGGTCGA", "binding signal": -0.0843}, {"sequence": "CGTCCGTCACCCCTTTCTTTGATTAGGAAAGCCTAGGGAGATTAGAGTATCGGTCGA", "binding signal": 1.54}, {"sequence": "CGCTCCCCTCCCCCACCCGCGGTCCGTCCCGCCTAGGGAGATTAGAGTATCGGTCGA", "binding signal": 5.86}, {"sequence": "ATCTAGGTGAGGGATGAGGACTTTGATCAGGCCTAGGGAGATTAGAGTATCGGTCGA", "binding signal": 6.01}, {"sequence": "TTGTTTACTCATGTGGTCCTAAGACTAACCGCCTAGGGAGATTAGAGTATCGGTCGA", "binding signal": -0.3}, {"sequence": "CTCCAAACATCTTTGGTATGGACTGATATTGCCTAGGGAGATTAGAGTATCGGTCGA", "binding signal": 1.5}, {"sequence": "TGGGCACTGTCCTAGGTGCTGAAGATGCAAGCCTAGGGAGATTAGAGTATCGGTCGA", "binding signal": -0.724}, {"sequence": "CTTTGACCCTGTTTTGTAAACTCCCTTTGAGCCTAGGGAGATTAGAGTATCGGTCGA", "binding signal": 1.78}, {"sequence": "CAAAGCCCCTTTCCACTCTACCGTCCTCCCGCCTAGGGAGATTAGAGTATCGGTCGA", "binding signal": 1.91}, {"sequence": "TTGTACTCAGTATGTGCTGACTGACTCCTGGCCTAGGGAGATTAGAGTATCGGTCGA", "binding signal": 0.992}, {"sequence": "CAGGGTCAATGTCCCCTTAGGAATAGTATCGCCTAGGGAGATTAGAGTATCGGTCGA", "binding signal": 2.14}, {"sequence": "TGTCATCTAGACCTGGACTTGAAGCCAGACGCCTAGGGAGATTAGAGTATCGGTCGA", "binding signal": -0.168}, {"sequence": "ATGACCCAAACTTCACAAAAATGAGTGCAAGCCTAGGGAGATTAGAGTATCGGTCGA", "binding signal": -0.838}, {"sequence": "GGCATTCTGACCTTTGTCTCCAGGCAAACTGCCTAGGGAGATTAGAGTATCGGTCGA", "binding signal": 4.88}, {"sequence": "AATCCCTTAGGCTTTTGCACTTTACTCAGAGCCTAGGGAGATTAGAGTATCGGTCGA", "binding signal": 3.14}, {"sequence": "TAAAACCATGCAAATTGCTGACTTTCTGTGGCCTAGGGAGATTAGAGTATCGGTCGA", "binding signal": -0.773}, {"sequence": "TAGCCAGACCTGTTCCTCTGCCCCTCATCGGCCTAGGGAGATTAGAGTATCGGTCGA", "binding signal": 1.7}, {"sequence": "CAGCCTTTGGACTTTGAACTGCAACATCAGGCCTAGGGAGATTAGAGTATCGGTCGA", "binding signal": 8.26}, {"sequence": "TAGACTTTGGACCTGGCCTGCGGGGTCAGGGCCTAGGGAGATTAGAGTATCGGTCGA", "binding signal": 5.39}, {"sequence": "TATGAGAGAGAGAGAGAGGTGGGCAAAGGTGCCTAGGGAGATTAGAGTATCGGTCGA", "binding signal": 1.53}, {"sequence": "CCTGGTGACCTTTGTTTGGTCAAATACCTAGCCTAGGGAGATTAGAGTATCGGTCGA", "binding signal": 2.9}, {"sequence": "TTGGCTCTTATGTCCCTCCTGACCTTTGGAGCCTAGGGAGATTAGAGTATCGGTCGA", "binding signal": 8.6}, {"sequence": "CCTTTCCCCGCCCCGCGTCCGTGCACCCTTGCCTAGGGAGATTAGAGTATCGGTCGA", "binding signal": 4.42}, {"sequence": "CAAACGAGACTTTGGACTTTGGACTTGGGAGCCTAGGGAGATTAGAGTATCGGTCGA", "binding signal": 10.5}, {"sequence": "TGGACATTGGCCCTTTGACCTTTAATCAAGGCCTAGGGAGATTAGAGTATCGGTCGA", "binding signal": 6.47}, {"sequence": "CCTTACCTCCATTAACTAACCTTTGAACCAGCCTAGGGAGATTAGAGTATCGGTCGA", "binding signal": 6.78}, {"sequence": "AGGAGTGTCTTTCTCCTTGAACACAGTGTTGCCTAGGGAGATTAGAGTATCGGTCGA", "binding signal": 1.25}, {"sequence": "GAACCTGCCCTCTGTCCCATGGTGTACAAGGCCTAGGGAGATTAGAGTATCGGTCGA", "binding signal": 1.26}, {"sequence": "CATACTTCTTCCTGTTTGACCTTCGAACCCGCCTAGGGAGATTAGAGTATCGGTCGA", "binding signal": 9.59}, {"sequence": "TCCCTATGTTGTCCCTGCCCTTTGTCCAGGGCCTAGGGAGATTAGAGTATCGGTCGA", "binding signal": 3.89}, {"sequence": "TTGCATAGGCATTGTCTTGAAAGATAAAGTGCCTAGGGAGATTAGAGTATCGGTCGA", "binding signal": 0.627}, {"sequence": "CCTTTTATTTTCTTATCTGCCTAGGCATTTGCCTAGGGAGATTAGAGTATCGGTCGA", "binding signal": 1.33}, {"sequence": "GCTCTAGACATCGACCTTTGTGGGCTTCAGGCCTAGGGAGATTAGAGTATCGGTCGA", "binding signal": 2.69}, {"sequence": "TCATTGATGAGTGACCTTTGACCTCAGAGAGCCTAGGGAGATTAGAGTATCGGTCGA", "binding signal": 9.89}, {"sequence": "AATATTCTGGCTTCTCGTGAGTATTTTTTCGCCTAGGGAGATTAGAGTATCGGTCGA", "binding signal": 0.954}, {"sequence": "GTGAGGGAGGAGACTTTGACCTCTGCTAGGGCCTAGGGAGATTAGAGTATCGGTCGA", "binding signal": 5.43}, {"sequence": "ATATGAAAGAGCCATGGACTGCTGACCTTTGCCTAGGGAGATTAGAGTATCGGTCGA", "binding signal": 6.32}, {"sequence": "TATGCCCCCCCACCCCACACACACACAGCAGCCTAGGGAGATTAGAGTATCGGTCGA", "binding signal": 6.17}, {"sequence": "GCCCCTGGCTGGGCCCTGACCTCAAGTGACGCCTAGGGAGATTAGAGTATCGGTCGA", "binding signal": 1.91}, {"sequence": "TCTACACTGCTTACCCTGCAGTGTGACCTTGCCTAGGGAGATTAGAGTATCGGTCGA", "binding signal": 4.19}, {"sequence": "AAGCAGAAGCTGCACACATGTCAAAGGTCAGCCTAGGGAGATTAGAGTATCGGTCGA", "binding signal": 6.19}]}]}
